# Out of some 1,300 compounds screened, about 460 (35%) were called active. Not shown: some 39% with an inconclusive outcome. The call rests on the fitted dose curve; in most records, active means well fitted inhibition curve with a large enough effect; inconclusive means small, poorly fitted or top-dose-only effect; inactive means flat fitted curve, though single readings scatter. This is one part of the list.
# Target: Protein phosphatase EYA2 (Homo sapiens) (UniProt O00167)
# Assay: qHTS for Inhibitors of the Phosphatase Activity of Eya2: Confirmatory Assay for Cherry-picked Compounds; further: nearly all actives have a fitted effect of over 65% in size;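 on activity change, negative = inhibition: 0% = DMSO wells and -100% = EGTA control giving full inhibition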
# Conditions: purified EYA2 phosphatase activity, qHTS confirmation; series mostly up to 46.1 µM; activity change, negative = inhibition: at the top concentration
# Description: The Eya protein family is an essential co-activator of the Six1 transcription factor. Six1 is a developmental gene that is abnormally re-expressed in a large percentage of breast cancers. This over-expression plays a causal role in the initiation and metastatic development of breast cancers. The Eya family of protein is also found to contain a unique HAD phosphatase domain with protein tyrosine phosphatase activity which can potentially play a role in Six1-mediated breast tumorigenesis. Recently, Eya2 is found to dephosphorylate the histone variant H2AX and direct cells towards DNA repair instead of apoptosis in the event of DNA damage.
# A 1536 well format, fluorescence based qHTS assay was developed and used to target the phosphatase activity of Eya2 (AID 488837). Inhibitors found against Eya2 could serve as potential therapeutic tools to inhibit Six1-mediated breast tumorigenesis and to increase the efficiency of radiation and certain chemo therapy. This assay assessed the activity of the primary screen cherry-picked compounds against Eya2. Inhibition is the desired outcome for this assay.
# NIH Chemical Genomics Center [NCGC]
# NIH Molecular Libraries Probe Centers Network [MLPCN]
# Assay Submitter (PI): Rui Zhao, University of Colorado Denver
# Eya2 enzyme and 3-O-methyl-fluorescein phosphate (OMFP) substrate working solutions were reconstituted in the buffer reagent consist of 50 mM HEPES pH 7.5, 50 mM NaCl, […], 0.05% BSA and 1 mM DTT. One and a half microliter of 0.2 uM Eya2 working solution was dispensed in a 1536 well Greiner plate (black, medium bind). Twenty-three nanoliter of test compounds and control compound EGTA was transferred to the assay plate using the Kalypsys robotic system equipped with a 1536 pin head. The plate was incubated at room temperature for 10 minutes. One and a half microliter of the 50 uM the OMFP substrate was then dispensed to the assay plate and incubated at room temperature for additional 10 min. The fluorescence signal was read using the PerkinElmer ViewLux plate reader using a 485 nm excitation and 525 nm emission filters. The data was normalized to the positive control for maximum inhibition and DMSO treated wells as negative control.
# Chain of Protein phosphatase EYA2 (Homo sapiens) (O00167 whole entry, looked up): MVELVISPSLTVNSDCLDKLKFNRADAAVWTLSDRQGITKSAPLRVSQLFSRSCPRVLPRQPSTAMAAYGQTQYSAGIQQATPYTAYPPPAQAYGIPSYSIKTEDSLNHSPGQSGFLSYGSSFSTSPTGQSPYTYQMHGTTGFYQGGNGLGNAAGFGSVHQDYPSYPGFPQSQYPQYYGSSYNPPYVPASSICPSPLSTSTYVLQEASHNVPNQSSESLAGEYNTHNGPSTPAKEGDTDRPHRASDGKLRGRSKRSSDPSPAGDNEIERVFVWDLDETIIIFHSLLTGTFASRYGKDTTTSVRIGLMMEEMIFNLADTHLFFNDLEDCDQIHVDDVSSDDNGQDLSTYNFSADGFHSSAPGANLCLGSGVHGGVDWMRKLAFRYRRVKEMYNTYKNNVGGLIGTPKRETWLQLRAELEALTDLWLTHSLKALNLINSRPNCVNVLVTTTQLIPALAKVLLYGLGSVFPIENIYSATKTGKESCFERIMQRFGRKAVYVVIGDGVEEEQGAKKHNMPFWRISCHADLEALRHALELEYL
SMILES,Potency,"activity change, negative = inhibition"
CCc1ccc(-c2csc(NC(=O)C3CC(=O)N(c4ccc5c(c4)OCCO5)C3)n2)cc1 (stereo not given),–,-19.7% (inactive)
COc1ccc(/C=N/N2CCN(Cc3ccc(C)cc3)CC2)cc1Br,15.1 µM (active),–
O=C(Oc1ccc(C(=S)N2CCOCC2)cc1)c1ccccc1F,6.01 µM (active),–
NCC(=O)Nc1ccc(Cl)cc1C(=O)c1ccc[nH]1,–,-11.7% (inactive)
COc1ccc(C(=O)OCC(=O)Nc2ccc(N3CCOCC3)cc2)cc1,–,-5.25% (inactive)
CCn1ccnc1CNCc1cn(-c2cc(C)ccc2C)nc1-c1ccccc1,15.1 µM (active),–
CCCOc1ccc(C2C3=C(Nc4nc(N)[nH]c(=O)c42)c2ccccc2C3=O)cc1 (stereo not given),3.38 µM (active),–
COc1cc2[nH]cc(C(=O)NCc3ccccc3)c(=O)c2cc1OC,5.36 µM (active),–
N#C/C(=C/c1ccc(OC(=O)c2ccc(Br)s2)cc1)c1nc2ccccc2[nH]1,–,-20.4% (inactive)
COc1ccc(-c2c(N)cnc(C(=O)O)c2C)c(OCc2ccccc2)c1OC,19 µM (active),–
Cc1ccc(C(=O)ON=C2CCN(c3ccc([N+](=O)[O-])cc3)CC2)cc1,–,-23.5% (inactive)
Cc1ccc(-n2[nH]c(C)c(C=Nc3ccc(S(=O)(=O)Nc4nccs4)cc3)c2=O)cc1C,8.49 µM (active),–
O=C(Oc1ccc2c(c1)OCC2=O)c1ccc(Cl)cc1,2.39 µM (active),–
CN1C=C/C(=C\c2cc[n+](C)c3ccccc23)c2ccccc21,16.9 µM (active),–
O=C(Oc1ccc(Cl)c2cccnc12)C12CC3CC(CC(C3)C1)C2,–,0.3% (inactive)
CCc1ccc(N=C2NC(=O)/C(=C/c3cc(OC)c(O)c(OC)c3)S2)cc1,19 µM (active),–
CC(C)(C)C(=O)[C@H]1[C@H](c2ccccc2)[C@@]2(N=C(c3ccccc3)OC2=O)C2c3ccccc3C=NN21 (stereo not given in full),–,-24.9% (inactive)
CCOC(=O)C1=C(COC(=O)CCOc2ccccc2)NC(=O)NC1C (stereo not given),–,-6.75% (inactive)
Cc1ccc(CNC(=O)C2CCN(S(=O)(=O)c3ccc4nc5c(c(C(=O)O)c4c3)CC(C)CC5)CC2)cc1 (stereo not given),8.49 µM (active),–
COc1cc([C@H]2Oc3cc([C@H]4Oc5cc(O)cc(O)c5C(=O)[C@@H]4O)ccc3O[C@@H]2CO)ccc1O,–,-19.7% (inactive)
Cn1c(-c2cc(Cl)ccc2O)nc2c1c(=O)[nH]c(=O)n2Cc1ccccc1,–,-7.95% (inactive)
O=C(Oc1ccc(C(=S)N2CCOCC2)cc1)c1ccccc1,16.9 µM (active),–
CN1N/C(=C\c2ccccc2)N=C2C(=O)N(C)C(=O)N=C21,12 µM (active),–
CCOc1ccc(S(=O)(=O)N2CCN(C)CC2)cc1NC(=O)c1ccccc1F,8.49 µM (active),–

SMILES,Potency,"activity change, negative = inhibition"
Oc1ccccc1C=NC1CCCCC1N=Cc1ccccc1O (stereo not given),19 µM (active),–
O=C(O)CC(C(=O)O)N1C(=O)/C(=C/C=C/c2ccco2)SC1=S (stereo not given),3.79 µM (active),–
O=C1c2cccc(Sc3ccccc3)c2C(=O)c2c(Sc3ccccc3)cccc21,3.38 µM (active),–
CC1CCc2c(sc(NC(=O)/C=C/c3cccs3)c2C(=O)O)C1 (stereo not given),19 µM (active),–
CCc1cc2c(=O)[nH]c(-c3ccccn3)nc2s1,1.69 µM (active),–
O=C1C=C(Nc2ccccc2)C(=O)c2ccccc21,6.01 µM (active),–
O=c1cc(CSc2ccc(Cl)cc2)nc(-c2ccccn2)[nH]1,2.13 µM (active),–
O=C(CCS(=O)(=O)c1ccc(F)cc1)Nc1nc(-c2ccccn2)cs1,13.5 µM (active),–
COc1cc(NC(=O)CN2C(=O)CSc3ccc(S(=O)(=O)N4CCCC4)cc32)cc(OC)c1,5.36 µM (active),–
O=C(/C=C\c1ccccc1)Oc1cccc2cccnc12,7.57 µM (active),–
O=C(Oc1ccc(C(=S)N2CCOCC2)cc1Cl)c1ccccc1F,8.49 µM (active),–
O=C1NC(=O)/C(=C\c2ccccc2OCc2cccc([N+](=O)[O-])c2)N1,–,-27.6% (inactive)
O=[N+]([O-])c1ccccc1/C=C\C=N\N1CCN(c2ccccc2)CC1,9.53 µM (active),–
Cc1ccc(C(=O)Oc2ccc(C(=O)COC(=O)c3cnccn3)cc2)cc1,0.478 µM (active),–
CN(C)c1ccc(C=C2c3ccccc3-c3ccccc32)cc1,7.57 µM (active),–
Cc1ccc2cc(NC(=O)CC(CC(=O)O)c3ccccc3)ccc2n1 (stereo not given),19 µM (active),–
CC1C(c2ccccc2)=Nn2c(=O)n(-c3ccccc3)c(=O)n21 (stereo not given),–,-2.7% (inactive)
COc1cc(C=NO)nc(-c2ccccn2)c1,1.2 µM (active),–
CCOC(=O)c1nn2c(C(F)(F)F)cc(-c3ccc(OC)cc3)nc2c1Br,12 µM (active),–
Cc1cccc(S(=O)(=O)C(C#N)c2nc3ccccc3nc2N2CCOCC2)c1 (stereo not given),–,-19.8% (inactive)
O=C(Cc1cccs1)Nc1ccc2c(c1)C(=O)OC2,–,-9.15% (inactive)
O=C(O)c1ccccc1-c1ccccc1C(=O)Nc1ccc2oc(=O)c3ccccc3c2c1,8.49 µM (active),–
CN(C)c1ccc(/C=C2\C=Cc3ccccc32)c(Cl)c1,6.75 µM (active),–
Cc1cnc(C(=O)Nc2ccccc2-c2ccc(C)o2)cn1,–,-7.17% (inactive)

SMILES,Potency,"activity change, negative = inhibition"
Cc1ccc(C(=O)Oc2ccc(N3C(=O)CCC3=O)c(C)c2)cc1,2.69 µM (active),–
COc1ccccc1NC(=O)NCCN1CCN(C(=O)Nc2ccccc2OC)CC1,–,-11.2% (inactive)
Cc1cccc(N2CC(C(=O)OCC(=O)c3ccc(OC(=O)c4cccs4)cc3)CC2=O)c1C (stereo not given),9.53 µM (active),–
O=C(Oc1ccc(C(=S)N2CCOCC2)cc1)c1cccc(Cl)c1,8.49 µM (active),–
Cc1cc(NC(=O)CSc2nnnn2-c2ccccc2C)no1,–,-21.9% (inactive)
Cc1cc(Nc2ccccc2C(=O)O)n(-c2cccc(Cl)c2)n1,6.75 µM (active),–
CN1CCN(C(c2ccccn2)c2cc(Cl)c3cccnc3c2O)CC1 (stereo not given),2.39 µM (active),–
COc1ccc(CCn2c(=N)c(C(=O)NCc3ccco3)cc3c(=O)n4ccccc4nc32)cc1OC,15.1 µM (active),–
CC(=O)Nc1ccc(S(=O)(=O)N2C3CCCC2CC(NC(=O)C2CCCCC2)C3)cc1 (stereo not given),–,-9.63% (inactive)
CNc1ccc(C=C2c3ccccc3-c3ccccc32)cc1,12 µM (active),–
CCOc1ccc(C2C3=C(Nc4nc(N)[nH]c(=O)c42)c2ccccc2C3=O)cc1 (stereo not given),2.69 µM (active),–
Cc1ccc(-n2nnnc2C(=Cc2ccc(N(C)C)cc2)c2nnnn2-c2ccc(C)cc2)cc1,–,-11.3% (inactive)
O=C(O)c1cccc(Nc2nc(-c3ccccc3)nc3ccccc23)c1,9.53 µM (active),–
O=C(NN1C(=O)/C(=C\c2ccc(O)c([N+](=O)[O-])c2)SC1=S)c1ccccc1Cl,12 µM (active),–
Cc1ccc(SCc2nc(N)nc(Nc3ccccc3C)n2)cc1C,–,-27.8% (inactive)
Cc1nn(C)c(Cl)c1CN1CCCC(CO)(Cc2cccc(Cl)c2)C1 (stereo not given),–,-16.1% (inactive)
CCN(CC)c1ccc(/C=C2\CCC(/C=C(\C#N)C(=O)Nc3ccccc3F)=C2N2CCOCC2)cc1,3.01 µM (active),–
O=C1N=c2ccccc2=C1c1sc(Nc2cccc(O)c2)nc1O,–,-24.2% (inactive)
Cc1ccc(C)c2c(/C=C/c3ccc(N(C)C)cc3)ccnc12,5.36 µM (active),–
O=C(CN1C(=O)/C(=C/c2ccco2)SC1=S)Nc1ccc(C(=O)O)c(O)c1,16.9 µM (active),–
Cc1cccc(C#Cc2ccccc2)n1,–,10.3% (inactive)
CCOC(=O)C1CCN(C2=C(NS(=O)(=O)c3ccc(Br)cc3)C(=O)c3ccccc3C2=O)CC1,3.79 µM (active),–
CCC(=O)NC(c1cccs1)c1cc(Cl)c2cccnc2c1O (stereo not given),1.51 µM (active),–
Fc1ccc(-c2ccc(CNCc3ccccn3)o2)cc1,19 µM (active),–

SMILES,Potency,"activity change, negative = inhibition"
Cc1ccc(NC(=O)c2ccc3c(c2)OCO3)cc1S(=O)(=O)N1CCOCC1,9.53 µM (active),–
O=c1[nH][nH]cc1C=Nc1cc(Cl)ccc1O,5.36 µM (active),–
CCCCC(=O)NC(c1ccco1)c1cc(Cl)c2cccnc2c1O (stereo not given),3.38 µM (active),–
Cc1ccc(Nc2nc(N)nc(CSc3nnc(C)s3)n2)cc1,–,-27.8% (inactive)
Cc1c(NC(=O)/C(C#N)=C/c2ccc(-c3cc(Cl)ccc3Cl)o2)c(=O)n(-c2ccccc2)n1C,7.57 µM (active),–
Cc1nc2c(C(=O)Nc3ccc(N4CCCC(O)C4)cc3)snc2c(=O)[nH]1 (stereo not given),–,-21.6% (inactive)
O=C1C(=Cc2ccco2)CCC1=Cc1ccco1,4.78 µM (active),–
COc1ccc(N(CC(=O)N2CCCCC2)S(=O)(=O)c2c(C)nn(C)c2C)cc1,–,-2.46% (inactive)
CNc1ccc(/C=C2\C=Cc3ccccc32)cc1OC,7.57 µM (active),–
Cc1cccc2cn[nH]c12,–,-0.6% (inactive)
CCOC(=O)CN1C(=O)/C(=C2\SC(=S)N(NC(=O)c3cccnc3)C2=O)c2ccccc21,19 µM (active),–
Cc1c(CCC(=O)NCCCCCC(=O)O)c(=O)oc2cc3occ(-c4ccccc4)c3cc12,15.1 µM (active),–
C[n+]1ccc(/C=C/c2cc[n+](C)c3ccccc23)c2ccccc21,9.53 µM (active),–
CSCc1cc(N(C)c2ccccc2)nc(-c2ccccn2)n1,15.1 µM (active),–
Cc1cc(O)cc(O)c1/C=N/NC(=O)c1ccc2c(c1)OCCO2,7.57 µM (active),–
O=C(Nc1ccccc1)C1=C(c2ccccc2)S(=O)(=O)CCS1(=O)=O,13.5 µM (active),–
COc1ccc(-c2cn(Cc3ccc4c(c3)C(=O)c3ccccc3C4=O)nn2)cc1,–,-4.41% (inactive)
CS(=O)(=O)c1ccc2nc(NC(=O)c3ccccc3Cl)sc2c1,–,-4.83% (inactive)
CCOc1ccc2[nH]c3nc(SCC(=O)NC4CCCC4)nnc3c2c1,–,-10.1% (inactive)
COc1ccc(N=C2SC(C(=O)N3CCN(c4ccc([N+](=O)[O-])cc4)CC3)CC(=O)N2C)cc1 (stereo not given),–,-14.5% (inactive)
Cc1cc(/C=C2\C(=N)N3N=C(CC(=O)N4CCOCC4)SC3=NC2=O)c(C)n1Cc1ccccc1,–,-27.6% (inactive)
Cc1ccc(CN2CCN(/N=C/c3ccc(C)s3)CC2)c(C)c1,15.1 µM (active),–
O=C(CCS(=O)(=O)c1ccc(Br)cc1)N1CCCCCC1,–,-25.4% (inactive)
